Results filed as inconclusive are left out. Calls of active or inactive are those of the source. Unless noted, calls come from the whole dose curve; as a rule, active = well fitted curve in the direction sought with a large enough effect; inconclusive = small, poorly fitted or top-dose-only effect, or another doubt; inactive = no such curve, though single readings can be large; an effect the other way counts as inactive or inconclusive.
What was measured:
[1] = Validation screen for inhibitors of Lassa infection (AID 463096; calls by dose curve; note: potency is the fitted concentration of half-maximal effect)
[2] = Cytometric Cell-Based qHTS for Inhibitors of the mTORC1 Signaling Pathway in MEF (Tsc2-/-, p53-/-) Cells (AID 2660);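 note: Tsc2 and p53 null MEFs carrying empty vector with compound for 24 h; percent of cells above a phospho-rpS6 to PI ratio cutoff in each well; series mostly up to about 38 µM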
In short: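 Readout: Alexa-488 phospho-rpS6 (Ser235/236) intensity divided by PI intensity, thresholded against 7.5 nM rapamycin wells and reported as % positive cells. PI cell count served as the viability measure. Compound exposure was 24 hrs at 37 degree Celsius.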

[3] = High Content Imaging Cell-Based qHTS for Inhibitors of the mTORC1 Signaling Pathway in MEF (Tsc2-/-, p53-/-) Cells (AID 2666);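 note: percent of cells scored positive for phospho-rpS6 Ser235/236 immunostaining by imaging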; note: potency is the fitted concentration of half-maximal effect
In short: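 Cells were plated, dosed with compound after 24 hrs, and incubated another 24 hrs at 37 degree Celsius. Fixed cells were immunostained for phospho-rpS6 Ser235/236 and counterstained, and the normalized signal was scored as % active cells against rapamycin and DMSO controls.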

[4] = High Content Imaging Cell-Based qHTS for Inhibitors of the mTORC1 Signaling Pathway in MEF Cells (AID 2667); note: potency is the fitted concentration of half-maximal effect
In short: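 Immunofluorescence for rpS6 phosphorylation in MEFs of Tsc2-/-, p53-/- background rescued with WT Tsc2. Compound exposure lasted 24 hrs. Inhibition was scored against rapamycin-treated control wells.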

[5] = Cytometry Cell-Based qHTS for Inhibitors of the mTORC1 Signaling Pathway in MEF cells (AID 2668); note: potency is the fitted concentration of half-maximal effect
In short: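 Pathway inhibition in WT Tsc2-rescued Tsc2-/-, p53-/- MEFs is measured as the Alexa-488 phospho-rpS6 to propidium iodide intensity ratio after 24 hrs of compound at 37 degree Celsius. PI-stained cell number gives viability.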

[6] = biological target: Ubiquitin carboxyl-terminal hydrolase 2 (Homo sapiens) (UniProt O75604); assay: qHTS Validation Assay for Inhibitors of Ubiquitin-specific Protease USP2a Using CHOP2 as the Reporter (AID 463106); note: potency is the fitted concentration of half-maximal effect
In short: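 10nM USP2 core + cpd, 30min RT; add 25nM Ub-CHOP2/25nM substrate; 60min RT; FI 485/531nm. Buffer Tris pH 8.0, CaCl2, BME, CHAPS. Norm. to NEM = 100% inhibition; time-zero read flags fluorescent artifacts.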

[7] = biological target: DNA polymerase III PolC-type (Bacillus subtilis (strain 168)) (UniProt P13267); assay: qHTS Validation Assay for the Inhibitors of DNA Replication in Gram-Positive Bacteria (AID 485295); note: potency is the fitted concentration of half-maximal effect
In short: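 Primed replication of single-stranded M13Gori by a four-protein B. subtilis holoenzyme is measured at room temperature. Double-stranded product is quantified by PicoGreen fluorescence after an EDTA stop; inhibition is scaled between DMSO and EDTA controls.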

[8] = biological target: Tumor susceptibility gene 101 protein (Homo sapiens) (UniProt Q99816); assay: qHTS Validation Assay for Iinhibitors of HIV-1 Budding by Blocking the Interaction of PTAP/TSG101 (AID 485342; calls by dose curve)
In short: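 Fluorescence anisotropy measured PTAP-Tsg101 interaction. Final concentrations were 10 uM protein domain and 50 nM labeled peptide, equilibrated 20 min at room temperature.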

[9] = qHTS Validation Assay to Find Inhibitors of Chronic Active B-Cell Receptor Signaling (AID 485345; active = well fitted curve in the direction sought with a large enough effect in the main read-out, with a control signal flat, not every such curve was filed as active)
In short: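 Read-out: ratio of filter-corrected green (IkappaBalpha fusion) to red (native) luciferase signal in doxycycline-induced TMD8 cells after 4 h at 37C. Titration spanned 46 uM–3 nM; Data were normalised to basal cells and 10 uM MG-132 wells.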

[10] = biological target: Beta-2 adrenergic receptor (Homo sapiens) (UniProt P07550); assay: qHTS validation assay of beta-arrestin-biased ligands of beta2-adrenergic receptor (AID 485366)
In short: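 Tango cells (recombinant beta2-AR with recombinant beta-arrestin; recruitment releases tTA driving luciferase) were treated with compounds titrated up to 46 microM for 18 hr at 37 degrees C. Luminescence gave %Activity, and concentration-response curves were curve-classified.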

[11] = biological target: ATP-dependent 6-phosphofructokinase (Trypanosoma brucei brucei) (UniProt O15648); assay: qHTS Validation Assay to Find Inhibitors of T. brucei phosphofructokinase (AID 485368); note: potency is the fitted concentration of half-maximal effect
In short: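 Compounds (up to 57 uM, titration series) were pinned into substrate buffer, then 1.25 nM PFK added; after 45 min at room temperature, ADP product was quantified by ADP-Glo luminescence and concentration-response curves fitted.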

[12] = biological target: Thioredoxin reductase 1, cytoplasmic (Rattus norvegicus) (UniProt O89049); assay: qHTS Assay for Substrates of Mammalian Selenoprotein Thioredoxin Reductase 1 (TrxR1) (AID 488772);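 note: NADPH fluorescence in the first read after selenite addition and not the 8 min delta; series mostly up to about 57 µM; a drop in NADPH fluorescence below the no-compound background marks a TrxR1 substrate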
In short: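 Quantitative HTS in Tris-HCl buffer at pH 7.5 with EDTA and Tween-20, using rat TrxR1, 400 uM NADPH and 400 uM selenite (final). A fall in initial NADPH fluorescence relative to background marked substrate behaviour.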

[13] = biological target: Thioredoxin reductase 1, cytoplasmic (Rattus norvegicus) (UniProt O89049); assay: qHTS Assay for Inhibitors of Mammalian Selenoprotein Thioredoxin Reductase 1 (TrxR1) (AID 488773); conditions: Potency: inhibition; note: nearly all actives have a fitted effect of over 40% in size; note: potency is the fitted concentration of half-maximal effect
In short: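 Steps: enzyme (90 nM) plus NADPH (400 uM final), 5 min at ~22 deg C; compound added, 15 min; selenite (400 uM final) added; fluorescence followed for 8 min. Concentration-response curves derived from the normalized delta values.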

[14] = biological target: Flap endonuclease 1 (Homo sapiens) (UniProt P39748); assay: qHTS Validation Assay for the Inhibitors of Human Flap endonuclease 1 (FEN1) (AID 488816); note: potency is the fitted concentration of half-maximal effect
In short: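 Readings taken at 0 and 15 min after starting the reaction with 50 nM (final) substrate supplied the signal. Compounds had first sat with 10 nM FEN1 reagent for 15 min at room temperature. Values come from Hill-equation concentration-response fits.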

[15] = biological target: RecQ-like DNA helicase BLM (Homo sapiens) (UniProt P54132); assay: qHTS Validation Assay for Inhibitors of Bloom's syndrome helicase (BLM) (AID 2364); note: potency is the fitted concentration of half-maximal effect
In short: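 Forked 20-bp duplex substrate (200 nM, TAMRA/BHQ-2) plus 2 mM ATP added after 15 min compound preincubation with 50 nM enzyme, pH 8.0, poly(dI-dC) 2.5 ug/ml. Strand separation followed by fluorescence (525/598 nm) over 2 h, normalized to enzyme-free and DMSO controls.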

[16] = Quantitative high throughput screen for delayed death inhibitors of the malarial parasite plastid, 96 hour incubation (AID 488745); note: nearly all actives have a fitted effect of over 70% in size; note: potency is the fitted concentration of half-maximal effect
In short: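 P. falciparum carrying an integrated firefly luciferase reporter, grown in erythrocytes (2% hematocrit, 0.1% parasitemia final) in RPMI 1640/0.5% Albumax, was exposed to compound for 96 h (two generations) at 37 C, 5% CO2. Luminescence decrease indicated growth inhibition.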

[17] = Quantitative high throughput screen for delayed death inhibitors of the malarial parasite plastid, 48 hour incubation (AID 488752); note: nearly all actives have a fitted effect of over 65% in size; note: potency is the fitted concentration of half-maximal effect
In short: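 Erythrocytes infected with P. falciparum carrying an integrated firefly luciferase reporter (2% hematocrit, 0.1% parasitemia final) were exposed to compounds in RPMI 1640/0.5% Albumax for 48 h at 37 C, 5% CO2. Growth inhibition was scored as reduced luminescence.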

[18] = Validation screen for small molecules that induce DNA re-replication in MCF 10A normal breast cells (AID 463097); note: potency is the fitted concentration of half-maximal effect; nearly all actives have a fitted effect of over 60% in size
In short: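 DNA re-replication was detected as a rise in nuclei with elevated Hoechst fluorescence after a 48 hr compound exposure of MCF 10A cells at 37 C.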

Measured: Potency

Sequence of Beta-2 adrenergic receptor (Homo sapiens) (P07550 whole entry, looked up): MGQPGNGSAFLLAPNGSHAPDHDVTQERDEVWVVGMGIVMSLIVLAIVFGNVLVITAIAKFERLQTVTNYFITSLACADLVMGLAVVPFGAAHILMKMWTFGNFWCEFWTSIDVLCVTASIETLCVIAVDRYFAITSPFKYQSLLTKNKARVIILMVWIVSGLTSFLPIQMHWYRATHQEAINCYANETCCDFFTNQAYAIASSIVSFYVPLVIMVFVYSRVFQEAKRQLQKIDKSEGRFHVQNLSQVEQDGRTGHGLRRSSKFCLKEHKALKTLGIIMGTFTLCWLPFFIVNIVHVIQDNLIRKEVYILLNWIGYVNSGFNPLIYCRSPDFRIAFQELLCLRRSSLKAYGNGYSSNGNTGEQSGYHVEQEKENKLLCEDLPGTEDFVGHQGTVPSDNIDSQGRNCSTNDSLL
Sequence of Tumor susceptibility gene 101 protein (Homo sapiens) (Q99816 whole entry, looked up, the tested form may be a part): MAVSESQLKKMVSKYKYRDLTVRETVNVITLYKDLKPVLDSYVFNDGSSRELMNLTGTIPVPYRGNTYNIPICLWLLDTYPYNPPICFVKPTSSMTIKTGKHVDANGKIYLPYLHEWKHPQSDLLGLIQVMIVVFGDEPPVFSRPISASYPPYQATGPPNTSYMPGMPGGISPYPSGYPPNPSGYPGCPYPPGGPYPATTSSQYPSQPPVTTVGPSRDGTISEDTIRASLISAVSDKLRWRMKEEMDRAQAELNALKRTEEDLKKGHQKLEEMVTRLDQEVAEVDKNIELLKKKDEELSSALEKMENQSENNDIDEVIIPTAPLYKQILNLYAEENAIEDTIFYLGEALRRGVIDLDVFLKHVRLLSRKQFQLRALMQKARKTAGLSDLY
Sequence of Flap endonuclease 1 (Homo sapiens) (P39748 whole entry, looked up): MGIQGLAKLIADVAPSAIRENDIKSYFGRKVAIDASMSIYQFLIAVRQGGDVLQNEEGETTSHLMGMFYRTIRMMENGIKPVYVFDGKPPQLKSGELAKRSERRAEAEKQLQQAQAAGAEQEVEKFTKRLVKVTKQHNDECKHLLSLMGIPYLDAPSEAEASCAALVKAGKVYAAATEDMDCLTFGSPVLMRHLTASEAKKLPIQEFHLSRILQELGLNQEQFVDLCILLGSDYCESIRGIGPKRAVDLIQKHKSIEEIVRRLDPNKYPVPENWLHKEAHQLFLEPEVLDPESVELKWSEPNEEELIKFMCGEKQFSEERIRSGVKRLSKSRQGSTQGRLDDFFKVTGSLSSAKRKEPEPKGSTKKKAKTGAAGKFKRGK
Sequence of ATP-dependent 6-phosphofructokinase (Trypanosoma brucei brucei) (O15648 whole entry, looked up): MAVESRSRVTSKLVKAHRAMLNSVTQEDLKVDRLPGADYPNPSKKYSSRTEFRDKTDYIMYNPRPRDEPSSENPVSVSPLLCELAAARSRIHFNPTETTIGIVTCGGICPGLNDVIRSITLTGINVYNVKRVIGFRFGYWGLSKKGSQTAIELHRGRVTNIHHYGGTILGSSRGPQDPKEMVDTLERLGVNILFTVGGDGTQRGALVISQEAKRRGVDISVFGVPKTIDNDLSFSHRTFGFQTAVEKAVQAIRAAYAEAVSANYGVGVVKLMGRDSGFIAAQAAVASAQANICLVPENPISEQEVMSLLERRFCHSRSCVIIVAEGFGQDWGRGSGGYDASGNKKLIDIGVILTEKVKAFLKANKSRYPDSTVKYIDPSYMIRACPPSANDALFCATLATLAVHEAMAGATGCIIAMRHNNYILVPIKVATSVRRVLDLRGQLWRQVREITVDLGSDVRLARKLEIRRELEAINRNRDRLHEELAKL
Sequence of Ubiquitin carboxyl-terminal hydrolase 2 (Homo sapiens) (O75604 whole entry, looked up): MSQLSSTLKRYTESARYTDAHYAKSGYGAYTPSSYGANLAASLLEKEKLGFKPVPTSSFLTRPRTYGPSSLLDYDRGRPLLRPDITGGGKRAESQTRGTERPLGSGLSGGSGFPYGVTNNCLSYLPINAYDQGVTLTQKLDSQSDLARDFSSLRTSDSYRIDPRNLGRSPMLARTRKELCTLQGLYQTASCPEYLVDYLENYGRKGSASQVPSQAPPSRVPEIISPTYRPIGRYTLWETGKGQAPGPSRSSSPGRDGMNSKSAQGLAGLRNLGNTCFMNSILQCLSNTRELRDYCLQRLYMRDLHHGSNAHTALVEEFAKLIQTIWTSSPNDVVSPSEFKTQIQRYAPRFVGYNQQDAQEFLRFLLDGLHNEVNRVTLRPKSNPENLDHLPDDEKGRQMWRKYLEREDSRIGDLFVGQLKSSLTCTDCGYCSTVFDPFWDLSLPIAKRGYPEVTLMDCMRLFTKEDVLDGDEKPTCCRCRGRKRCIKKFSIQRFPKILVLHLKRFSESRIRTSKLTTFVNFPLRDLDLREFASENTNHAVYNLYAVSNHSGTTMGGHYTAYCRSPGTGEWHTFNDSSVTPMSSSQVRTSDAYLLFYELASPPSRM
Sequence of DNA polymerase III PolC-type (Bacillus subtilis (strain 168)) (P13267 whole entry, looked up): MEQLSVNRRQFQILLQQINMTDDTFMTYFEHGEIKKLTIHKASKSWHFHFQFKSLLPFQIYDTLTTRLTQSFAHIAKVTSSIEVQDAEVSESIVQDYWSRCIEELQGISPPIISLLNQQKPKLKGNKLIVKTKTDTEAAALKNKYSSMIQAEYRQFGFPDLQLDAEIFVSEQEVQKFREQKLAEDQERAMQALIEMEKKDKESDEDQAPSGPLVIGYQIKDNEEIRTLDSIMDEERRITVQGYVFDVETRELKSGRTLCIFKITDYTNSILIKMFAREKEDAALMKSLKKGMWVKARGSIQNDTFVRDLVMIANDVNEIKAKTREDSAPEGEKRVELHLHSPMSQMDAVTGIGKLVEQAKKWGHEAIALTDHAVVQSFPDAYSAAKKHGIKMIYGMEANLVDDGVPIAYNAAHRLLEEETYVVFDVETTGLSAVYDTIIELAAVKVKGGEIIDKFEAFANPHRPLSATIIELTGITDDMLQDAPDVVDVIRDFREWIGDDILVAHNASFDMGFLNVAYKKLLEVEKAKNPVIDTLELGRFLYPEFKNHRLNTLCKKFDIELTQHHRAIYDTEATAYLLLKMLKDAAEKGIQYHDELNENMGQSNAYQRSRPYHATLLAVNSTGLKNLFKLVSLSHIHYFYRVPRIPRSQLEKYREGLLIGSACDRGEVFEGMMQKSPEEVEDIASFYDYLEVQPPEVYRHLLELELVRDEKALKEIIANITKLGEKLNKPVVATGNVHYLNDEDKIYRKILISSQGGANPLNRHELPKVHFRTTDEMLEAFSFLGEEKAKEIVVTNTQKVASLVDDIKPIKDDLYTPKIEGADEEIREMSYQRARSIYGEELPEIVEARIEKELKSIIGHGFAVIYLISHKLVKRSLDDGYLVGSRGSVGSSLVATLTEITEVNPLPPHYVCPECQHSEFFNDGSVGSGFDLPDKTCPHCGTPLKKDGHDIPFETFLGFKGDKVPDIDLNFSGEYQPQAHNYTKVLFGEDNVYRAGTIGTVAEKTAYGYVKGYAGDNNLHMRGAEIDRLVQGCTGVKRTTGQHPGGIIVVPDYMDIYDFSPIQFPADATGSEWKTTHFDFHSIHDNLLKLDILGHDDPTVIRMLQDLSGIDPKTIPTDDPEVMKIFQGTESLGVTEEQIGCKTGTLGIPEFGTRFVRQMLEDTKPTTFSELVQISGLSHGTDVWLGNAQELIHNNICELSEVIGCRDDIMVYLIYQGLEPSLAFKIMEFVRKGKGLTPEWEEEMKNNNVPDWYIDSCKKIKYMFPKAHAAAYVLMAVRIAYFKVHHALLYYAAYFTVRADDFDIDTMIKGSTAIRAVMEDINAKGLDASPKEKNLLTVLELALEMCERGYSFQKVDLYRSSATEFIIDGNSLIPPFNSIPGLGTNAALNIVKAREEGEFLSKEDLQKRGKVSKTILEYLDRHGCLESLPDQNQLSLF
Sequence of Thioredoxin reductase 1, cytoplasmic (Rattus norvegicus) (O89049 whole entry, looked up): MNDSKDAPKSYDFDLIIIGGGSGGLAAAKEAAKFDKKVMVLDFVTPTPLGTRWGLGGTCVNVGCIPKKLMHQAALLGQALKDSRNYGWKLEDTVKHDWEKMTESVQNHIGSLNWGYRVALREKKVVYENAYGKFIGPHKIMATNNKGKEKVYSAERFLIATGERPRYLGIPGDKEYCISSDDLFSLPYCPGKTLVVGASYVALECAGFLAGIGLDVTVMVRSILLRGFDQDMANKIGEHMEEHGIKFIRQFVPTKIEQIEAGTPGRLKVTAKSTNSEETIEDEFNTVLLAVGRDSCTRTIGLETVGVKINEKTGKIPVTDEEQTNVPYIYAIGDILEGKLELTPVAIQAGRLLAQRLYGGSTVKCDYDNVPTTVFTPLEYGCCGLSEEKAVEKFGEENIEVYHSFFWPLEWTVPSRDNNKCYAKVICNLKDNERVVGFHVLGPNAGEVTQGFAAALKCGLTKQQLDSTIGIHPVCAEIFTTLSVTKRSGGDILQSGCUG

CN(C)CC/C=C1\c2ccccc2COc2ccccc21
inactive: [1]

Cc1cn[nH]c1
inactive: [1]

Nc1nnc(-c2cccc(Cl)c2Cl)c(N)n1
inactive: [1]

O=c1n(CCCN2CCN(c3cccc(Cl)c3)CC2)nc2ccccn12
inactive: [1]

Cc1cccc(C)c1NC(=O)CN1CCCC1=O
not listed: [1] | [15] | [16] | [17] | [18]
inactive: all other assays above

CNCCC(Oc1ccc(C(F)(F)F)cc1)c1ccccc1 (centres undefined)
inactive: [15] | [11]

CC(O)(CS(=O)(=O)c1ccc(F)cc1)C(=O)Nc1ccc(C#N)c(C(F)(F)F)c1 (centres undefined)
not listed: [1] | [15] | [16] | [17] | [18]
inactive: all other assays above

C[C@@H]1O[C@@H](O[C@H]2C[C@@H](O)[C@]3(CO)[C@H]4[C@H](O)C[C@]5(C)[C@@H](C6=CC(=O)OC6)CC[C@]5(O)[C@@H]4CC[C@]3(O)C2)[C@H](O)[C@H](O)[C@H]1O
not listed: [1] | [15] | [18]
inactive: all other assays above

CC1=C(/C=C/C(C)=C/C=C/C(C)=C/C(=O)Nc2ccc(O)cc2)C(C)(C)CCC1
inactive: [1]

COc1cc2nc(N3CCN(C(=O)C4COc5ccccc5O4)CC3)nc(N)c2cc1OC (centres undefined)
inactive: [1]

Cn1cnc([N+](=O)[O-])c1Sc1ncnc2nc[nH]c12
inactive: [1]

CC(=O)[C@H]1CC[C@H]2[C@@H]3CC[C@H]4C[C@](C)(O)CC[C@]4(C)[C@H]3CC[C@]12C
not listed: [1] | [15] | [16] | [17] | [18]
inactive: all other assays above

Cc1cccc(C)c1OCC(C)N (centres undefined)
inactive: [1]

CC(C)=CCOc1c2occc2cc2ccc(=O)oc12
not listed: [1] | [11] | [15] | [16] | [17] | [18]
inactive: all other assays above

Clc1ccc(C(c2ccccc2Cl)C(Cl)Cl)cc1 (centres undefined)
inactive: [1]

CN(C)CC[C@@H](c1ccc(Br)cc1)c1ccccn1
inactive: [1]

CCCN1CCC[C@@H]2Cc3[nH]ncc3C[C@H]21
not listed: [1] | [15] | [16] | [17] | [18]
inactive: all other assays above

Cc1ccc(S(=O)(=O)NC(=O)NN2CCCCCC2)cc1
inactive: [1]

CC[C@@H](CO)NC(=O)[C@@H]1C=C2c3cccc4[nH]cc(c34)C[C@H]2N(C)C1
inactive: [2] | [3] | [4] | [5] | [8] | [9] | [10] | [12]

O=c1c(O)c(-c2ccc(O)c(O)c2)oc2cc(O)cc(O)c12
active: [15] 28.2 µM | [7] 10.6 µM | [11] 6.75 µM | [16] 10.4 µM | [14] 2.38 µM
inactive: [1]

O=C1CCc2cc(OCCCCc3nnnn3C3CCCCC3)ccc2N1
inactive: [1]

CN(C)C(=O)C(CCN1CCC(O)(c2ccc(Cl)cc2)CC1)(c1ccccc1)c1ccccc1
active: [4] 18.5 µM | [5] 13.1 µM | [1] 12.6 µM | [16] 7.38 µM | [17] 8.28 µM

CC12CC3CC(C)(C1)CC(N)(C3)C2
inactive: [15] | [1] | [14]

COc1ccc(C(CN(C)C)C2(O)CCCCC2)cc1 (centres undefined)
active: [11] 5.36 µM
not listed: [1] | [15] | [16] | [17] | [18]
inactive: all other assays above

CCC1(c2ccccc2)C(=O)NCNC1=O
inactive: [1]

Cc1cnc(C(=O)NCCc2ccc(S(=O)(=O)NC(=O)NC3CCCCC3)cc2)cn1
inactive: [1]

Cc1cc2c(C(C)C)c(O)c(O)c(C=O)c2c(O)c1-c1c(C)cc2c(C(C)C)c(O)c(O)c(C=O)c2c1O
active: [3] 2.61 µM | [4] 14.7 µM | [6] 5.21 µM | [7] 10.6 µM | [13] 15 µM | [14] 11.9 µM

O=C1N=C(O)CN1/N=C/c1ccc(-c2ccc([N+](=O)[O-])cc2)o1
inactive: [1]

CC[C@@H](CO)NC(=O)[C@@H]1C=C2c3cccc4c3c(cn4C)C[C@H]2N(C)C1
inactive: [2] | [3] | [4] | [5] | [6] | [8] | [10] | [11] | [12]
active: [7] 16.8 µM | [13] 10.6 µM

CN(C)CCOC(C)(c1ccccc1)c1ccccn1 (centres undefined)
inactive: [1]

COc1ccc(Cl)cc1C(=O)NCCc1ccc(S(=O)(=O)NC(=O)NC2CCCCC2)cc1
inactive: [1]

COc1cc2c(c(OC)c1OC)-c1ccc(OC)c(=O)cc1[C@@H](NC(C)=O)CC2
active: [18] 0.0398 µM

O=c1[nH]cc(F)c(=O)[nH]1
active: [16] 9.28 µM | [17] 10.4 µM

CC[N+](C)(C)c1cccc(O)c1
active: [16] 0.0059 µM
